eIF4E-4G inh: inhibitors of eIF4E and eIF4G interaction in translation initiation. P63073+Q04637. TR-FRET eIF4E-eIF4GI(517-606) binding, 2 h. inhibition, % at 21.7 µM. 0.37% of 220,000 active. AID 782;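 active = inhibition above about 30%, limit read from the data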
14-3-3 Bad PPI: disrupts binding of bovine 14-3-3 zeta to phospho-Bad peptide; 0.71% of 220,000 active; TR-FRET 14-3-3zeta/Dy647-pBad peptide displacement, 1 h; P63103; inhibition, % at 21.7 µM;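 active = inhibition above about 70%, limit read from the data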
Mcl1 Bid PPI: disrupts binding of human Mcl-1 to Bid peptide. Q07820. TR-FRET Mcl-1/Bid-Dy647 peptide binding, 1536-well. inhibition, % at 21.7 µM. 0.97% of 220,000 active;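 active = compounds that cut the binding signal by more than half at the single screening dose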;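 also: His-tagged Mcl-1 with europium anti-His antibody binding Bid BH3 peptide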
Pf gamet viab: kills late stage P. falciparum gametocytes; P. falciparum stage V gametocytes, ATP luminescence, 24 h; inhibition, % at 10.9 µM; 0.065% of 150,000 active; AID 743093;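 active = inhibition above the mean plus 3 SD of compounds within the control limits, set per campaign, cut at about 38% in these data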
Mcl1-Noxa inh: disrupts binding of human Mcl-1 to Noxa peptide. 1.5% of 220,000 active. TR-FRET Mcl-1/Noxa peptide binding, 2 h. Q07820. inhibition, % at 21.7 µM;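 active = compounds that cut the protein-peptide binding signal by more than 50% relative to plate controls in a single-dose test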;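 also: His-tagged Mcl-1 with rhodamine Noxa BH3 peptide and terbium anti-His antibody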
Mcl-1 Bim block: disrupts Bim peptide binding to human Mcl-1 | Q07820 | inhibition, % at 10 µM | 0.1% of 190,000 active | Bead-based flow cytometry, Bim peptide-Mcl-1 binding; in the data active = inhibition above about 40%
A number is an active result; 0 = inactive; - = no result given; [ ] = remark or other dose. Sampled rows, rich in hits. Any-hit rate of the full collection: about 2.7%.

SMILES | eIF4E-4G inh | 14-3-3 Bad PPI | Mcl1 Bid PPI | Pf gamet viab | Mcl1-Noxa inh | Mcl-1 Bim block
Cc1nc2scc(-c3ccccc3)c2c(=O)n1N=C1C=CC(=O)C=C1 | 0 | 0 | 0 | 0 | 63 | 0
CCC(OC(=O)c1cc2sccc2n1C)C(=O)NCc1ccco1 (configuration not stated) | 0 | 0 | 0 | 0 | 0 | 0
Cc1cccc2c(N=Nc3ccc(S(=O)(=O)Nc4cccc(Cl)c4)cc3[N+](=O)[O-])c(O)[nH]c12 | 0 | 0 | 0 | 0 | 0 | 0
Cc1onc(C(=O)Nc2c(C)n(C)n(-c3ccccc3)c2=O)c1[N+](=O)[O-] | 0 | 0 | 0 | 0 | 0 | -
CC(C)Nc1nc(NC(C)C)nc(Oc2ccc(=O)n(C)n2)n1 | 0 | 0 | 0 | 0 | 0 | 0
COc1ccc(S(=O)(=O)CC2(O)CCN(C(=O)CC(C)C)CC2)cc1 | 0 | 0 | 0 | 0 | 0 | 0
O=C(OCc1cc(=O)n2c(n1)sc1ccccc12)c1ccc(O)cc1O | 33 | 0 | 0 | 0 | 0 | 0
Clc1cc(Br)ccc1OCCCn1ccnc1 | 0 | 0 | 0 | 0 | 0 | 0
COc1ccc(NC(=O)CN2CCOCC2)cc1 | 0 | 73 | 71 | 0 | 0 | 0
CC1CCCN(C(=O)CSc2nnc(-c3ccc(S(=O)(=O)N4CCOCC4)cc3)n2C)C1 (configuration not stated) | 0 | 85[fluorescence artefact?] | 0 | - | 0 | 0
COc1cc(OC)cc(C(=O)NCC(=O)OCC(=O)c2ccc3c(c2)-c2ccccc2C3)c1 | 0 | 0 | 0 | - | 0 | 0
Cc1c(NC(=O)COC(=O)CCC(=O)c2ccc(Cl)cc2)c(=O)n(-c2ccccc2)n1C | 0 | 0 | 0 | 0 | 0 | 0
CN(C)C=Nc1c(Br)cc(Br)c2nonc12 | 0 | 0 | 0 | 0 | 59.9 | 0
CCc1nnc(NC(=O)CSc2nnc(-c3ccco3)n2C)s1 | 0 | 0 | 0 | - | 0 | 0
Cc1ccc(-c2nn3c(C)nnc3s2)cc1NC(=O)c1ccc(-c2cccc(Cl)c2)o1 | 0 | 0 | 0 | 0 | 0 | 0
CC1=C(C(=O)OC(C)C)C(c2ccccc2Cl)CC(=O)N1 (configuration not stated) | 0 | 80 | 0 | - | 0 | 0
Cc1cc(=O)c2ccc(C(F)(F)F)cc2[nH]1 | 0 | 0 | 83 | 0 | 0 | -
O=C(CCN1C(=O)C2C3C=CC(C3)C2C1=O)Nc1ccccn1 (configuration not stated) | 47 | 0 | 0 | 0 | 0 | 0
O=C(CNC(=O)c1cccs1)NCCN1CCC(Cc2ccccc2)CC1 | 0 | 0 | 0 | 0 | 0 | 0
CC(C)(C)C(=O)CNCC(=O)C(C)(C)C | 0 | 0 | 0 | 0 | 0 | 0
C1=CC(c2cc3ccccc3o2)OC(CCc2ccccc2)C1 (configuration not stated) | - | - | - | 0 | - | -
CC(C)(C)C(=O)OC/C(N)=N/OC(=O)c1ccc(Cl)cc1 | 0 | 91 | 0 | 0 | 0 | -
CCCCN=C1NN=C(c2cc3ccccc3o2)CS1 | 0 | 0 | 0 | 0 | 70.2 | 0
COCCCNCCCOc1ccc(C(C)(C)c2ccccc2)cc1 | 0 | 0 | 0 | - | 0 | 0
CCCCN=C1NN=C(c2cccc([N+](=O)[O-])c2)CS1 | 0 | 0 | 0 | 0 | 50.6 | 0
SMILES | eIF4E-4G inh | 14-3-3 Bad PPI | Mcl1 Bid PPI | Pf gamet viab | Mcl1-Noxa inh | Mcl-1 Bim block
O=c1oc2cc(O)ccc2c2oc3cc(O)ccc3c12 | 0 | 0 | 0 | - | 54.6 | 0
O=C(/C=C/c1ccc(Br)cc1)c1ccc(NC2=NCCCS2)cc1 | 0 | 0 | 0 | 0 | 0 | 0
COc1ccc(-c2cc3nc4ccccc4n3c(N)c2C#N)cc1 | 0 | 71 | 72 | 0 | 81 | -
CC(=O)OC1=C(C#N)Cn2ccc3cccc1c32 | 32 | 0 | 0 | - | 0 | 0
O=C(CNCC1(N2CCOCC2)CCCCC1)Nc1ccc(Cl)cc1 | 0 | 0 | 0 | - | 0 | 0
Cn1c(=O)cc(SCC(=O)NCCC2=CCCCC2)c2cc(Cl)ccc21 | 0 | 0 | 0 | 0 | 0 | 0
NS(=O)(=O)c1ccc(N/C=C\C(=O)c2ccc3ccccc3c2)cc1 | 0 | 0 | 54 | - | 0 | 0
CCc1[nH]c(=O)c(C#N)c2c1CCCC2 | - | - | 0 | - | 0 | 0
COc1ccccc1NC(=O)CSCc1nc2ccccc2[nH]1 | 0 | 0 | 51.6 | 0 | 0 | 0
CCOC(=O)c1sc(/N=C/c2ccc(O)cc2O)cc1C | 0 | 0 | 0 | 0 | 56.6 | 0
Cc1cccc(CN(C)CCc2ccccn2)c1 | 0 | 0 | 0 | - | 0 | 0
CCC(=O)NC(=S)Nc1ccc(NC(=O)c2ccc([N+](=O)[O-])cc2)cc1 | 56[fluorescence artefact?] | 0 | 0 | 0 | 0 | 0
COc1ccc(N=C2S/C(=C\c3ccc(OCC(=O)O)cc3)C(=O)N2CCc2c[nH]c3ccccc23)cc1 | 0 | 0 | 0 | 0 | 69.8 | 0
CS(=O)(=O)N(CC(=O)N1CCc2ccccc2C1)Cc1ccccc1 | 0 | 0 | 0 | 0 | 0 | 0
CCNC(=O)c1ccc(CSc2ccc(Cl)cc2)cc1 | 36 | 0 | 0 | 0 | 0 | 0
O=C(O)c1ccc(-c2ccc(/C=N/Nc3ccc([N+](=O)[O-])cc3)o2)cc1 | 0 | 0 | 0 | 0 | 61.7 | -
Nc1ccc2c(c1)OC1(CCCCC1)O2 | 0 | 100 | 0 | 0 | 0 | 0
C[C@H]1COC(=O)[C@H](Cc2ccc(F)cc2)C/C=C\C[C@H](CC(=O)NCCO)C(=O)N1 | - | - | - | 0 | - | -
COc1ccc(NC(=O)CN(C)CC(=O)Nc2ccccc2SC)cc1 | 0 | 0 | 51 | 0 | 0 | 0
Cc1ccc(S(=O)(=O)/N=C2/C=C(Sc3ncn[nH]3)C(=O)c3ccccc32)cc1 | 34[fluorescence artefact?] | 88[fluorescence artefact?] | 65 | - | 98 | 0
CC(=O)Nc1cc(NC(C)=O)cc(-c2nc3ccccc3[nH]2)c1 | 0 | 0 | 0 | 0 | 0 | 0
c1ccc(-n2cccc2CNC2CCCCC2)cc1 | 0 | 70 | 0 | - | 0 | 0
O=C(NCc1ccc(Cl)cc1)c1ccccc1Oc1ccccc1 | 0 | 0 | 0 | - | 0 | 0
CC(NC(=O)Nc1ccccc1)C(c1ccccc1)N1CCOCC1 (configuration not stated) | 0 | 0 | 0 | - | 0 | 0
O=C(N/N=C/c1ccc2c(c1)OCO2)c1sc2cc(Cl)ccc2c1Cl | 30.4 | 0 | 50.5 | 0 | 0 | 0
SMILES | eIF4E-4G inh | 14-3-3 Bad PPI | Mcl1 Bid PPI | Pf gamet viab | Mcl1-Noxa inh | Mcl-1 Bim block
N#C/C(C(=O)NCc1ccccc1)=C1/N=C(NC(=O)c2cccs2)c2ccccc21 | 0 | 0 | 0 | - | 0 | 0
O=C(COc1ccc([N+](=O)[O-])cc1)Nc1nnc(-c2cccnc2)s1 | 0 | 0 | 0 | 0 | 68.8 | -
N/C(=N\N=C\c1ccnc2ccccc12)SC1CC(=O)N(c2ccc(Br)cc2)C1=O (configuration not stated) | 0 | 0 | 0 | - | 0 | 0
C#CCOCCOCCOCCNc1nc(N2CCN(C(=O)Cn3cc(CCCN=C(N)N)nn3)CC2)nc(N2CCN(C(=O)Cn3cc(CCCN=C(N)N)nn3)CC2)n1 | 0 | 87.7 | 57.9 | - | 0 | 0
CCOC(=O)Nc1ccc2nc(Sc3ccc(Cl)cc3)sc2c1 | 0 | 0 | 0 | - | 0 | -
O=C(N/N=C/c1ccco1)c1ccc(N2CCCC2=O)cc1 | 0 | 0 | 93.4 | 0 | 0 | 0
COc1ccc([N+](=O)[O-])cc1COc1cc(C)cc2oc(=O)cc(-c3ccccc3)c12 | 0 | 0 | 0 | 0 | 0 | 0

Compound activity: PubChem, several laboratories
